Source: PubChem BioAssay (Broad Institute)
Hits are enriched below; roughly 4.8% of the tested compounds scored in any of these assays.
Mot1-301 SUMO = yeast Mot1-301 growth rescue at high temperature, primary screen, SUMOylation pathway inhibitor project, S. cerevisiae, ATP luminescence, 38.5C. growth rescue, % at 18.8 µM. S. cerevisiae Mot1-301 growth rescue; percent above DMSO median, 100 means doubled. 320,000 tested, 1% active. AID 2716, 2010;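 active = every valid replicate shows activation above 250% relative to neutral control wells; inactive = the rest, any valid replicate at or below 250%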;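 note: OY570 slx delta 5 strain wells were the positive control but not used for scaling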
AI-2 QS mod = Vibrio harveyi AI-2 quorum sensing modulators, primary screen, JMH597 strain, luminescence/OD600 ratio. AID 2094, 2009. Vibrio harveyi JMH597 AI-2 luminescence/OD600 ratio, 9 h; hits give low values; strain lacks LuxN and CqsS sensors; 0 = neutral-control median. activity change, % at 7.5 µM. 300,000 tested, 0.4% active; in the data active = activity change below about -75%, passing the limit was not always enough; inconclusive = no clear call, values can overlap the other calls;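 note: luminescence divided by OD600 gain over 9 h not by final OD600 alone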
ALR inh = inhibitors of human ALR sulfhydryl oxidase, primary screen, biochemical, H2O2 detection, HRP-luminol luminescence, single point | FAD-linked sulfhydryl oxidase ALR (Homo sapiens), P55789 | purified ALR, DTT oxidation | inhibition, % (no concentration beside the values) | 290,000 tested, 3.8% active | AID 485317, 2010;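 active = mean replicate inhibition above about 79%, with every replicate also reaching it, limit read from the data; inconclusive = only one of the two criteria met; inactive = mean below limit and not every replicate reaching it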
Target sequence (P55789 whole entry, looked up): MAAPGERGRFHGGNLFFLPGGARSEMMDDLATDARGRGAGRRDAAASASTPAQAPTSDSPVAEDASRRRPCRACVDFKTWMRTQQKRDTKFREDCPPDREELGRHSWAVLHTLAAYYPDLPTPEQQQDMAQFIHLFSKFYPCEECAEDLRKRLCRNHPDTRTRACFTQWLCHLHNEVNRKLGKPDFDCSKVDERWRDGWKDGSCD
HIF act = HIF pathway transcriptional activators, primary screen, cell-based, U2OS HRE-luciferase, luminescence | activation, % at 7.5 µM (by protocol) | 300,000 tested, 0.32% active | AID 1910, 2009 | U2OS HRE-luciferase reporter; normalized: DMSO 0%, desferrioxamine 100%;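 active = mean activation of at least 10% of the iron chelator positive control signal, with at least half of replicates also reaching 10%; inconclusive = mean and replicate majority disagree about reaching 10%; inactive = mean and most replicates under 10%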
Numbers without * were called inactive; ? = inconclusive; . = no result shown.

SMILES | Mot1-301 SUMO | AI-2 QS mod | ALR inh | HIF act
COc1ccc(/C=N/N=C(\N)c2nonc2N)cc1OC | 9 | 23 | -9 | 4
O=C(Nc1cccc([N+](=O)[O-])c1)c1cnccn1 | 18 | 32 | -3 | -1
CCc1nnc(NC(=O)c2cccc(S(=O)(=O)N(C)c3ccccc3)c2)s1 | -1 | 27 | -11 | 1
Cc1[nH]c(C)c(S(=O)(=O)N2CCN(c3ccccc3F)CC2)c1C(=O)N1CCCCC1 | -3 | 18 | 2 | 0
N#Cc1ccc(CSc2nnc(NC(=O)CCc3nc4ccccc4c(=O)[nH]3)s2)cc1 | 13 | 17 | 61 | -1
COc1cccc2c1NC(C(=O)O)C1CC=CC21 (configuration not stated) | -18 | 29 | 81* | 0
S=C(Nc1nc2c(s1)CCCC2)NC1CC1 | -9 | 12 | 86* | 4
COc1cccc(CNc2ccc3c(c2)ncn3C(C)C)c1OC | 85 | 30 | 92* | 4
C/C(=N\Nc1ccccn1)c1ccc(N2CCOCC2)cc1 | 13 | 5 | 98* | 2
Cc1ccc(N/N=C/c2c(O)cc(C)oc2=O)cc1 | 169 | 5 | 99* | 0
Cc1ccn2c(=O)nc(SCC(=O)Nc3ccc4c(c3)OCO4)nc2c1 | 2 | 21 | ? | 0
CCC(=O)/C=C1/Sc2ccc(OC)cc2N1CC | 9 | 34 | 77* | 0
Cc1cc(-c2n[nH]c(=S)o2)c(C)n1-c1ccccc1 | 23 | 44 | 95* | 1
COc1ccccc1NC(=O)CSC(N)=O | -2 | 20 | 99* | 0
Oc1ccccc1CNc1nc2ccccc2n1CCN1CCCCC1 | 4 | 15 | 96* | 0
O=C(Nc1nc(-c2ccccc2)cs1)c1ccccc1NS(=O)(=O)c1ccc(F)cc1 | -25 | 37 | 96* | 1
CCN(CC(=O)NCc1cccs1)C(=O)C(c1ccccc1)c1ccccc1 | -11 | 9 | . | 0
CN1CCN(c2nc3c(c(=O)[nH]c(=O)n3C)n2Cc2ccccc2)CC1 | 10 | 17 | -10 | 1
O=C(NNc1ccccc1)/C(=C\c1cccnc1)NC(=O)c1ccccc1 | -12 | 26 | 98* | -1
Cc1cccc(-n2c(-c3csc(C)c3)n[nH]c2=S)c1 | -8 | 1 | 55 | -1
CN(CC(=O)Nc1ccc(N2CCOCC2)cc1)C(=O)CCNC(=O)c1ccc(Br)cc1 | 4 | 14 | 96* | 0
Cn1ccnc1SCC(=O)Nc1ccccc1 | 6 | . | 99* | 0
Cc1cc(C(=O)Nc2ccc(S(=O)(=O)Nc3onc(C)c3C)cc2)cs1 | 0 | 25 | 97* | 0
OCc1ccccc1CNCc1ccccc1 | -15 | 24 | 6 | .
Cc1cc(S(=O)(=O)Nc2c(C(=O)O)[nH]c3ccccc23)ccc1F | -9 | -3 | . | 0
SMILES | Mot1-301 SUMO | AI-2 QS mod | ALR inh | HIF act
O=C(c1ccccc1-c1ncc[nH]1)N1CCCC(Nc2ccc(F)cc2)C1 (configuration not stated) | 7 | 13 | 99* | 0
CCOc1ccccc1N1CCN(C(=O)c2cc(-c3cccnc3)nc3c(Cl)cccc23)CC1 | 288 | 25 | -18 | 3
Cc1cccc(C(=O)Nc2nnc(-c3ccncc3)o2)c1 | 14 | 33 | 97* | -1
CSc1ccccc1NC(=O)c1ccc(N2CC3CC(C2)c2cccc(=O)n2C3)c(NC(=O)c2cccnc2)c1 (configuration not stated) | -3 | 26 | -1 | 0
CCC(C)c1c(O)nc(SCC(=O)c2ccccc2)[nH]c1=O (configuration not stated) | -4 | 11 | 99* | 1
Cc1ccc(S(=O)(=O)c2nnn(-c3cccc(F)c3)c2N)cc1 | -12 | -97* | -5 | 0
CN(CC(=O)NC(=O)NC1CCCCC1)CC(=O)Nc1ccc(OC(F)(F)F)cc1 | 10 | . | -19 | .
Cc1ccc([C@H]2C(C(=O)O)=CC[C@@H](c3ccc(Cl)cc3)N2S(=O)(=O)c2ccccc2C)cc1 | 341* | . | . | .
Cc1nc(SCC(=O)Nc2ccccc2Cl)oc1C | -6 | 18 | 99* | 0
OC(COCc1ccccc1)Cn1cnc2ccccc21 (configuration not stated) | -9 | 21 | -5 | 0
CC(=O)c1cccc(-n2c(CCC(=O)O)ccc2-c2cccs2)c1 | 22 | 23 | 89* | 1
COc1ccccc1-c1cc(C(F)(F)F)nc(S(=O)(=O)CCCC(=O)Nc2cc(C)on2)n1 | 8 | 4 | 5 | 0
Cc1cc(=O)[nH]c2ccc(S(=O)(=O)Nc3ccccc3)cc12 | -3 | -8 | -1 | 0
CCOC(=O)c1sc(=S)n(Cc2ccccc2)c1N | -18 | -86* | 10 | 0
CC(=O)Nc1ccc(S(=O)(=O)Nc2ccccc2N2CCOCC2)cc1 | 4 | . | . | .
COc1ccc(N2CCN(S(=O)(=O)c3c(C)nc4sccn4c3=O)CC2)cc1 | 16 | 37 | 84* | 0
CCOC(=O)C1CCN(C(=O)CNS(=O)(=O)c2cccs2)CC1 | -14 | 24 | -17 | 0
Cc1ccc(C(=O)CSc2nnc(-c3cccs3)n2C)o1 | -3 | 10 | 49 | 0
CC(C)c1ccc(NC2CCCN(C(=O)c3cccs3)C2)cc1 (configuration not stated) | -3 | 13 | 99* | 0
O=C(NNC(=S)NC1CCCCC1)c1ccccc1O | 278 | 10 | 97* | 0
CCN1/C(=C/C=C/c2oc3ccc(-c4ccccc4)cc3[n+]2CC)Oc2ccc(-c3ccccc3)cc21 | 339* | -1 | -10 | -4
CCN(CC)c1ccc(/C=N/NS(=O)(=O)c2ccc(CNC(C)=O)cc2)cc1 | -1 | -6 | 99* | 0
